Screening data (PubChem BioAssay)
CSC inhib: cancer stem cell viability inhibitors, primary screen, luminescence. cancer stem cell-like cells viability. inhibition, % at 7.5 µM. actives 1.1% (n = 300,000). AID 2717, 2010; in the data active means inhibition above about 75%; inconclusive means no clear call, values can overlap the other calls; tested in HMLE shEcad cells
MPTP inh: mitochondrial permeability transition pore inhibitors, primary screen, biochemical, isolated mouse mitochondria, absorbance. Ca2+ swelling absorbance, 30 min. inhibition, % at 10 µM. actives 1.4% (n = 360,000). AID 602449, 2012;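 active means inhibition of 50% or more, scaled per plate between neutral and stimulator controls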
Beta apoptosis: inhibitors of cytokine-induced beta cell apoptosis, primary screen, luminescence | INS-1E cytokine-induced death, ATP luminescence, 48 h; percent of positive-control rescue, neutral wells zero | protection from apoptosis, % (no concentration beside the values) | actives 0.8% (n = 300,000);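 active means Every replicate reaches about 75%, or at least half do and their mean reaches it too, limit read from the data; inconclusive means At least half of replicates reach the limit but their mean does not; inactive means Under half of replicates reach the limit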;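 further: higher means more ATP so stronger rescue from cytokine killing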
Mdm2 MdmX PPI: inhibitors of human Mdm2-MdmX association, primary screen, cell-based, luminescence, split luciferase, SaOS-2, uHTS. SaOS-2 split-luciferase Mdm2/MdmX complementation. AID 485346, 2010. actives 3% (n = 330,000). Protein Mdm4 (Homo sapiens) + E3 ubiquitin-protein ligase Mdm2 (Homo sapiens), …. inhibition, % at 8 µM;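 active means inhibition of at least 50% at 8 µM in the primary screen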
SKKanGAS inh: S. pyogenes SKKanGAS growth inhibitors in kanamycin, primary screen, streptokinase expression inhibitor project, SKKanGAS strain, BacTiter-Glo luminescence. inhibition, % at 7.5 µM. 6 h. actives 1.3% (n = 300,000);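 active means mean replicate score, as percent of positive control median, at least 50; inconclusive means mean below 50 but one replicate at or above 50; inactive means mean and every replicate below 50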;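 further: strain carries kanamycin resistance gene driven by streptokinase promoter and grows in 40 µg/ml kanamycin; loss of luminescence reflects streptokinase promoter inhibition or plain growth inhibition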
NR3A LBD binder: binders of NR3A ligand-binding domain, primary screen, biophysical, differential scanning fluorimetry, uHTS | Glutamate receptor ionotropic, NMDA 3A (GRIN3A) ligand-binding domain | NR3A LBD differential scanning fluorimetry, Tm shift; 0% = protein alone, 100% = glycine-bound protein | Tm shift relative to glycine control, % at 25 µM | actives 2.5% (n = 340,000) | AID 1259313, 2017;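 active means melting temperature shift of at least 10% of the positive control shift, at one fixed dose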
Mdm2 MdmX conf: Mdm2-MdmX complex disruptors, retested hits, confirmation, luminescence, single concentration | actives 55% (n = 10,000) | inhibition, % at 8 µM | shares compounds with Mdm2 MdmX PPI | Mdm2-MdmX binding, luminescent assay; in the data active means inhibition above about 40%
FLuc counter: full-length luciferase signal inhibition, confirmation, counter-screen for Mdm2/MdmX interaction inhibitor project, cell-based, single concentration, SaOS-2; actives 77% (n = 6,200); SaOS-2 full-length luciferase counterscreen, luminescence; shares compounds with Mdm2 MdmX PPI; inhibition, % at 8 µM;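 active means mean inhibition at 8 µM reaching about 37%, which flags the compound as non-specific, limit read from the data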;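 further: p53-null SaOS-2 cells with luciferase driven by a doxycycline-inducible promoter; compound on cells about two nights before reading with doxycycline added after day one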
Each line names hits and unclear results; the compound was inactive in the other large screens (follow-up assays come after a bar, where shown). Compounds with a hit are over-represented: about 6.9% of the library has one in this group of screens.

O=C(NC1CCCC1)c1cc(=O)[nH]c2ccccc12	none
Cc1ccc(OCc2cc(C(=O)NC(C)Cc3cccnc3)no2)cc1C (stereo not given)	none
O=C(NCC1CCCO1)C(=Cc1cccc([N+](=O)[O-])c1)C(=O)NCC1CCCO1 (stereo not given)	Mdm2 MdmX PPI 65 | Mdm2 MdmX conf inactive | FLuc counter 45
O=c1c2ccccc2oc2cc(C#CC3(O)CCCCC3)ccc12	Mdm2 MdmX PPI 87 | Mdm2 MdmX conf 76 | FLuc counter 98
CCOc1ccc(NC(=O)CN(C)C(=O)c2ccc(=O)[nH]c2)cc1OCC	none
O=[N+]([O-])c1cc(Cl)ccc1N1CCCCC1	none (no result: CSC inhib)
O=C1C(C2=NC(c3ccccn3)C3C(=O)N(c4ccccc4)C(=O)C23)=C(O)c2ccccc21 (stereo not given)	none
Cc1sc(NC(=S)NC(=O)c2ccc(C(C)(C)C)cc2)c(C#N)c1C	none
Cc1c(C)c2cc(Cl)c(OCC(=O)Nc3ccccn3)cc2oc1=O	none (no result: CSC inhib, Beta apoptosis, Mdm2 MdmX PPI, SKKanGAS inh, NR3A LBD binder)
COc1ccc(-c2cc(-c3ccc(O)cc3)nc(N)c2C#N)cc1OC	Mdm2 MdmX PPI 59 | Mdm2 MdmX conf 42 | FLuc counter 100
N#CCSc1nc2c(sc(=S)n2Cc2ccco2)c(=O)n1-c1ccc(F)cc1	Mdm2 MdmX PPI 61 | Mdm2 MdmX conf 58 | FLuc counter inactive
CC(=O)Nc1ccc(C(=O)COC(=O)CCc2ccccc2)c(F)c1	none (no result: SKKanGAS inh)
COc1cc(/C=C(\C#N)C(=O)NC2CCCCC2C)ccc1OS(=O)(=O)c1ccc(C)cc1 (stereo not given)	CSC inhib 157, Mdm2 MdmX PPI 100 | Mdm2 MdmX conf inactive
Oc1ccc(Cl)cc1C1=NNC(c2cc(Br)cc3c2OCOC3)C1 (stereo not given)	none
CCOc1ccc(C(=O)/C=C/c2cc(OC)c(OC)c(OC)c2)cc1	Mdm2 MdmX PPI 63 | Mdm2 MdmX conf 55 | FLuc counter 49
O=C1c2cccc3c(N4CCCCC4)ccc(c23)C(=O)N1c1ccccn1	none
COc1ccc(-n2ncc3c(=O)n(Cc4c(F)cccc4Cl)cnc32)cc1	none (no result: SKKanGAS inh)
COc1ccc(/C=C/C(=O)Nc2ccccc2C(=O)O)cc1OC	Mdm2 MdmX PPI 62 (no result: Beta apoptosis) | Mdm2 MdmX conf 76 | FLuc counter 131
O=C(NC1CCS(=O)(=O)C1)c1cccs1 (stereo not given)	none
COc1ccccc1NS(=O)(=O)c1cc(NC(=O)c2sc3cc(Cl)ccc3c2Cl)ccc1C	Mdm2 MdmX PPI 52.6 | Mdm2 MdmX conf inactive | FLuc counter 103.5
Cc1ccn2c(Nc3ccccc3C)c(-c3ccncc3)nc2c1	Mdm2 MdmX PPI 58.6 | Mdm2 MdmX conf inactive
Cc1cccc(Nc2nc(N)nc(CCl)n2)c1C	Mdm2 MdmX PPI 100 | Mdm2 MdmX conf 100 | FLuc counter 60
CC(=O)c1cccc(S(=O)(=O)N2CCC(C(=O)N(C)Cc3ccc(Cl)s3)CC2)c1	none (no result: CSC inhib, SKKanGAS inh)
Cc1cc(C(=O)Nc2ccc(Cl)cc2)c(C)n1-c1ccccc1	Mdm2 MdmX PPI 88.8 (no result: Beta apoptosis) | Mdm2 MdmX conf 89.0 | FLuc counter inactive
CC1(C)Cc2c(c(N3CCOCC3)nc3sc4c(NCC5CCCO5)nnnc4c23)CS1 (stereo not given)	Mdm2 MdmX PPI 70 | Mdm2 MdmX conf 52 | FLuc counter 69
COC(=O)c1c(N)sc(C(=O)NCCc2ccccc2)c1C	Mdm2 MdmX PPI 65 | Mdm2 MdmX conf 59 | FLuc counter 73
CN(C)c1ccc(/C=N/NC(=O)C2COc3ccccc3O2)o1 (stereo not given)	none
CCN(CC)S(=O)(=O)c1ccc(OC)c(NC(=O)c2cc3c(=O)n4ccccc4nc3s2)c1	Mdm2 MdmX PPI 55.4 | Mdm2 MdmX conf inactive
FC(F)(F)c1ccc(Oc2ccc(Cl)cc2Br)nc1	none
Cc1ccn2c(Nc3ccc4c(c3)OCO4)c(-c3ccccn3)nc2c1	Mdm2 MdmX PPI 78.9, SKKanGAS inh 96.5 | Mdm2 MdmX conf 69.0 | FLuc counter 36.5
CCNC(=S)Nc1ccc(C)c(S(=O)(=O)Nc2ccccc2OC)c1	none
Cc1ccc(CNC(=O)/C=C/c2c(Cl)cccc2Cl)cc1	Mdm2 MdmX PPI 55 | Mdm2 MdmX conf inactive
COc1ccccc1-n1cnc2cc(NCc3cccs3)ccc21	Mdm2 MdmX PPI 51 | Mdm2 MdmX conf 55 | FLuc counter 80
COc1ccc(C(=O)O/N=C(\N)Cc2ccc(Cl)cc2)cc1OC	Mdm2 MdmX PPI 99.8 | Mdm2 MdmX conf 92.8 | FLuc counter 41.8
O=C(N/N=C/c1cccc([N+](=O)[O-])c1O)C(O)(c1ccccc1)c1ccccc1	none (no result: Beta apoptosis)
CC(=O)NCC(=O)NC1CCCc2c1cnn2-c1ccc(C(C)(C)C)cc1 (stereo not given)	none
O=C(Nc1ccc(OCC(F)(F)C(F)F)cc1)c1ccncc1	none
COc1ccc(S(=O)(=O)N2CCCCCC2)cc1C(=O)N(C)Cc1ccc(C(C)(C)C)cc1	Mdm2 MdmX PPI 53.3 | Mdm2 MdmX conf inactive
N#CC1=C(SCC(=O)NC2CC2)NC(=O)C(C#N)C12CCCCC2 (stereo not given)	none
O=C(COc1ccccc1)Nc1ccccc1N1CCCCC1	none
N/C(=N\c1nc2ccccc2o1)NC(=O)c1cccc(Br)c1	Mdm2 MdmX PPI 59.5 | Mdm2 MdmX conf inactive
CCN1C(=O)C(CC(=O)Nc2ccc(Br)cc2)N(CCCc2ccccc2)C1=S (stereo not given)	Mdm2 MdmX PPI 84.0, SKKanGAS inh 91.8, NR3A LBD binder 16.0 | Mdm2 MdmX conf inactive
CCOC(=O)C1=C(Nc2ccccc2)CC(C)(O)C(C(=O)OCC)C1c1ccccc1 (stereo not given)	none
C[C@]12C=CC(=O)C=C1CC[C@@H]1C2[C@@H](O)C[C@@]2(C)C1CC[C@]2(O)C(=O)COC(=O)CCC(=O)O (stereo not given in full)	none
Cc1cc(C)c(C)c(S(=O)(=O)N2CCC(C(=O)NCCCN3CCOCC3)CC2)c1C	none (no result: SKKanGAS inh)
CC1CCCN(C(=O)CCNS(=O)(=O)c2ccc3c(c2)oc(=O)n3C)C1 (stereo not given)	none
Cc1ccccc1N(C(=O)c1snc(C(N)=O)c1N)C(C(=O)NCC1CCCO1)c1ccc(F)cc1 (stereo not given)	none
